Experimental findings from PubChem BioAssay AID425 (Sanford-Burnham Center for Chemical Genomics, 2006) are described below.

Hit rate of the full screen: of about 110,000 compounds, about 190 (0.17%) were called active. This excerpt belongs to a sample that is enriched for actives. Potency and affinity values are given separately. A number with no mark means an inactive call. Rule as the data show it: active = inhibition above about 50%; inactive = the rest.

In this experiment the target is Dual specificity protein phosphatase 6 (Rattus norvegicus) (UniProt Q64346). Kind of experiment: inhibition of rat DUSP6 enzyme activity – biochemical, in vitro, primary screen (AID 425).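 Also: plate controls were vehicle for no effect and reference inhibitor for full effect.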 To be noted: recombinant MKP-3 phosphatase activity, fluorescence; at 20 µM; stronger effect = higher value.
Dual specificity protein phosphatase 6 (Rattus norvegicus), sequence (Q64346 whole entry, looked up): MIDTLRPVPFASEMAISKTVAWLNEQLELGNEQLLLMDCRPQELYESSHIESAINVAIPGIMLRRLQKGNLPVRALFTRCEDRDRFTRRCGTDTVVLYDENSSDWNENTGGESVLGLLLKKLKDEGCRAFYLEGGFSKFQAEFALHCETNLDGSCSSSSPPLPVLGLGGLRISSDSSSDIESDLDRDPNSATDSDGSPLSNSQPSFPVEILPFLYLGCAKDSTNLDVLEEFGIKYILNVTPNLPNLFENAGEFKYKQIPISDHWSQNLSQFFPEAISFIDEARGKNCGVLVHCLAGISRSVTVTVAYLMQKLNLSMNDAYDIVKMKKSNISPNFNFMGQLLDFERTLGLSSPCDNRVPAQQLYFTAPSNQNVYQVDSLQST
As for `CN(CN1C(=O)C(=O)c2cc([N+](=O)[O-])ccc21)[N+](=O)[O-]`, the inhibition is 86.6% (active). With `COC(=O)CCCNC(=O)CN1CC(c2ccccc2)CC1=O` (stereo not given), the inhibition was -1.1%. As to `Cc1ccccc1C(=O)Nc1cc(Cl)c([N+](=O)[O-])cc1Cl`, the inhibition is 1.4%. Take `O=C1c2ccccc2C2(c3ccc(Cl)cc3)NCCN12` (stereo not given): the inhibition is -7.5%. Take `O=C1NC(=O)C(=Cc2ccc(OCc3cccc(C(=O)O)c3)cc2)C(=O)N1`: the inhibition is -1%. Take `CCOC(=O)C1CCN(/C=C2/C(=O)NC(=O)N(Cc3ccco3)C2=O)CC1`: the inhibition is -5.2%.

For `CCN1CCN(c2ccc(C(F)(F)F)cn2)CC1`, the inhibition is 2.1%. On to `CCN1C(=O)/C(=C/c2ccc(OC)c3ccccc23)C(=O)NC1=S`, for which the inhibition is 2.2%.

Turning to `O=c1c2ccccc2nc(-c2ccccc2F)n1-c1ccc(Cl)cc1`, the inhibition was 3.1%. `Cc1cccc(N2C(=O)NC(=O)C(=Cc3ccco3)C2=O)c1`: the inhibition is 2.3%. The value for `O=C1NC(=O)N(c2ccccc2)C(=O)/C1=C/c1ccoc1` was 4.9%; that for `O=C1NC(=S)N(c2cccc(Br)c2)C(=O)/C1=C/c1cccs1` was 5.7%.

On to `O=C1N(CN2CCOCC2)c2ccccc2C1(O)c1c[nH]c2ccccc12` (stereo not given), for which the inhibition was 0.3%. In the case of `CCOc1ccc(N2C(=O)NC(=O)/C(=C\c3ccc(C)o3)C2=O)cc1`, the inhibition is 3.6%. For `CCOc1ccc(N2C(=O)/C(=C/c3ccc(C)cc3)C(=O)NC2=S)cc1`, the inhibition was 2.5%. The value for `CCCc1[nH]nc2c1C1(C(=O)N(CC(N)=O)c3ccccc31)C(C(=O)OC)=C(N)O2` (stereo not given) was -2.9%; that for `CN1C(=O)NC(=O)/C(=C/c2ccc(Br)o2)C1=O` was 6%. With `Clc1ccc(CCNCc2ccc3c(c2)OCO3)c(Cl)c1`, the inhibition was 1.1%. As to `CN1CCN(Cc2nc3ccccc3n2C)CC1`, the inhibition is -3%. For `C=CCN1C(=O)/C(=C\C=C\c2ccco2)C(=O)NC1=S` the value was 83.7% (active). For `O=C(Nc1cccc(OC(=O)N2CCOCC2)c1)N1CCOCC1` the value was 0.2%.

As to `O=C1NC(=S)N(c2ccc(Cl)cc2)C(=O)/C1=C/c1ccc(-c2ccccc2C(=O)O)o1`, the inhibition was 6.3%. The value for `CN1CCN(c2ccc(NC(=O)C(C)(C)C)cc2)CC1` was -2.3%. As for `COc1ccc(N2C(=O)/C(=C/c3ccc(-c4cc(C(=O)O)ccc4Cl)o3)C(=O)NC2=S)cc1`, the inhibition was 9.5%.

`O=C1NC(=S)N(c2ccc(Br)cc2)C(=O)/C1=C/c1ccc(-c2ccccc2C(=O)O)o1`: the inhibition was 4.4%. For `COc1ccc(CN2C(=O)NC(=O)/C(=C\c3ccoc3)C2=O)cc1` the value was 5.2%. The value for `Oc1ccc(CC2CC3CCN2CC3)cc1O` (stereo not given) was -5.2%. For `CN(C)c1ccc(C=C2C(=O)NC(=S)N(c3ccccc3F)C2=O)cc1` the value was -0.6%. In the case of `O=C1NC(=O)N(c2ccc(Cl)cc2)C(=O)/C1=C/c1ccc(Br)o1`, the inhibition was 41.4%.

As for `CN(C)C(=O)Oc1ccc(OC(=O)c2ccccc2)cc1`, the inhibition was -6.4%. The value for `O=C(c1ccc(N2N=N2)cc1)c1ccc(N2N=N2)cc1` was -3.2%. For `C=CCN1C(=O)NC(=O)C(=Cc2cccn2C)C1=O`, the inhibition was 2.3%. With `CC(C)N1CCN(Cc2cc(Br)ccc2O)CC1`, the inhibition is -1.8%. Turning to `CN1C(=O)NC(=O)/C(=C/c2ccc(I)o2)C1=O`, the inhibition was -0.4%. For `Cn1cccc1/C=C1/C(=O)NC(=S)N(c2ccc(Cl)cc2)C1=O` the value was 77.8% (active); for `CCOc1ccc(N2C(=O)/C(=C/c3ccc(C)o3)C(=O)NC2=S)cc1`, 13.5%; for `CCOc1ccc(N2C(=O)/C(=C/c3ccco3)C(=O)NC2=S)cc1`, 107% (active).

On to `Cn1cc(/C=C2\C(=O)NC(=O)N(Cc3ccccc3)C2=O)c2ccccc21`, for which the inhibition was 2.1%.

As to `CN(C)C(=O)Oc1ccc([N+](=O)[O-])cc1`, the inhibition is -1.2%. Regarding `Cc1ccc(C=C2C(=O)N(C)C(=O)N(C)C2=O)o1`, the inhibition is -11.1%.

With `CCOc1ccc2ccccc2c1/C=C1\C(=O)NC(=S)N(c2ccccc2)C1=O`, the inhibition was 0.5%. For `Cc1ccc(C=C2C(=O)NC(=S)N(c3ccccc3F)C2=O)s1` the value was 3%; for `O=[N+]([O-])c1ccc(N2CCN(Cc3ccccc3)CC2)c(Cl)c1`, -2.4%. For `CN1C(=O)C(=Cc2cccn2-c2cccc([N+](=O)[O-])c2)C(=O)N(C)C1=O`, the inhibition was 4.9%. Regarding `C=CCN1C(=O)/C(=C\c2cccn2-c2cccc([N+](=O)[O-])c2)C(=O)NC1=S`, the inhibition is 94.7% (active). In the case of `O=C1NC(=S)N(c2ccccc2F)C(=O)C1=Cc1ccco1`, the inhibition is 99% (active). Consider `O=C1NC(=S)N(c2ccccc2)C(=O)/C1=C/c1ccco1`, for which the inhibition is 102% (active). For `CCOc1ccc(N2C(=O)/C(=C/c3ccc(Br)o3)C(=O)NC2=S)cc1` the value was 104% (active); for `CCN1C(=O)/C(=C/c2cccn2C)C(=O)NC1=S`, 108% (active). For `CCOc1ccc(N2C(=O)/C(=C/c3cc(Cl)ccc3O)C(=O)NC2=S)cc1` the value was 4.8%.

In the case of `O=C1NC(=O)N(c2cccc(Br)c2)C(=O)/C1=C/c1ccco1`, the inhibition is 97.8% (active). `C=CCN1C(=O)/C(=C\c2ccc(C)o2)C(=O)NC1=S`: the inhibition was 8.6%.

With `O=C(c1cc2c(s1)CCCC2)N1CCC2(CC1)OCCO2`, the inhibition is -11.3%.

For the compound `CC(C)c1ccc(N2C(=O)NC(=O)/C(=C/c3ccco3)C2=O)cc1`, the inhibition is 4.9%. The value for `CCC1(c2ccccc2)C(=O)NC(=O)N(C(=O)c2cccc(F)c2)C1=O` (stereo not given) was -3.3%. For `CCN1C(=O)/C(=C/c2ccoc2)C(=O)NC1=S`, the inhibition was 107% (active). `O=C1NC(=S)N(c2ccc(F)cc2)C(=O)/C1=C/c1ccc(Br)o1`: the inhibition is 90.9% (active). The value for `O=[N+]([O-])c1ccc(N2CCNCC2)cc1NCCOc1ccccc1` was 3.6%; that for `O=C1NC(=S)N(c2cccc(Br)c2)C(=O)/C1=C/C=C/c1ccccc1` was 11.1%. On to `COc1ccc(N2C(=O)/C(=C/c3ccc(I)o3)C(=O)NC2=S)cc1`, for which the inhibition was 108% (active). For `O=C1NC(=S)N(c2cccc(Br)c2)C(=O)/C1=C/c1ccco1` the value was 108% (active); for `O=C1NC(=S)N(c2cccc(Cl)c2)C(=O)/C1=C/c1ccc(Cl)cc1`, -0.2%; for `O=C(COc1ccc(Cl)cc1)N1CCN(Cc2ccc([N+](=O)[O-])cc2)CC1`, -0.9%.

As to `C=CCN1C(=O)/C(=C\c2cccn2-c2ccc([N+](=O)[O-])cc2)C(=O)NC1=S`, the inhibition is 37.5%. `CC1CCC(C(=O)NC(C(=O)N2CCC3(CC2)OCCO3)C(C)C)CC1` (stereo not given): the inhibition is -15.8%.

In the case of `CCC1(C)CC(CCNCc2ccccc2)(c2ccc(C)cc2)CCO1` (stereo not given), the inhibition is -4%. Take `CCOc1c(P(=S)(N(C)C)N(C)C)c(C)nn1-c1ccccc1`: the inhibition was -4.3%. Regarding `O=C1NC(=O)N(Cc2ccccc2)C(=O)/C1=C\C=C\c1ccco1`, the inhibition was 3.4%.

For the compound `Cc1ccc2nc3c(cc2c1)CC1(C(=O)N(C)C(=O)N(C)C1=O)C1CCCCN31` (stereo not given), the inhibition is -20.3%. `Cc1cc(OCc2ccc(F)cc2)c2c3c(c(=O)oc2c1)CCCC3`: the inhibition was 2.6%.
